Measurements from PubChem BioAssay (NCATS).
Results filed as inconclusive are left out. Activity calls are given as the source filed them. Unless noted, calls follow the shape of the dose curve; as a rule, active = well fitted curve in either direction with a large enough effect (not every such curve was filed as active); inconclusive = small, poorly fitted or top-dose-only effect, or another doubt; inactive = flat fitted curve, though single readings scatter.

Tests used:
[1] = target: Lysosomal acid glucosylceramidase (Homo sapiens) (UniProt P04062); assay: Glucocerebrosidase-p2 (AID 348; in the data active = potency below about 10 µM; also: potency is read from the fitted curve at half-maximal effect); conditions: purified GBA, blue fluorogenic substrate, 40 min
Sequence of Lysosomal acid glucosylceramidase (Homo sapiens) (P04062 whole entry, looked up): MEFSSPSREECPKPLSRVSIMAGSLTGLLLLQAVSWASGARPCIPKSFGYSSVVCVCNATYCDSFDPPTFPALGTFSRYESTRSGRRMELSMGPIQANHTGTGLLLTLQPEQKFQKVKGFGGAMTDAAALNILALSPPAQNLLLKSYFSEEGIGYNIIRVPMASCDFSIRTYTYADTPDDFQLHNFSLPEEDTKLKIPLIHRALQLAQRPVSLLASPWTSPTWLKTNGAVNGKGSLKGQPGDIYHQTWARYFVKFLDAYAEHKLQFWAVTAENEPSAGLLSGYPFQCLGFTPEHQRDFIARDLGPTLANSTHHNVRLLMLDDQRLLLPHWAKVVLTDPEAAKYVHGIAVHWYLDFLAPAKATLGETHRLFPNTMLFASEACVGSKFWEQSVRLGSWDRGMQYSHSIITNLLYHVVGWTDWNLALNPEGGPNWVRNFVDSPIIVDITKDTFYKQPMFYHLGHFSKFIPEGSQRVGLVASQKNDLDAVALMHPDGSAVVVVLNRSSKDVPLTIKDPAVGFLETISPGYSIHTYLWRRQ
In short: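 Normal human glucocerebrosidase (0.2 nM) with blue fluorogenic substrate (80 uM final) in citrate/phosphate pH 5.9 with 10mM sodium taurocholate, 0.01% tween-20; 40 min RT, NaOH/glycine stop; fluorescence Ex 365/Em 440; AC50 from a titration from 0.6 nM upwards.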

[2] = AP1 Signaling Pathway (AID 357); conditions: ME-180 AP-1-bla reporter, EGF-induced, beta-lactamase ratio, 5 h; at 7.69 µM (top of the series) unless noted;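 also: ME-180 reporter cells stimulated with EGF at its EC50 level; % is scaled to controls: 0 for no effect and ±100 for the full control effect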
In short: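 Beta-lactamase reporter under AP-1 response element, ME-180 background. Stimulus: EC50 EGF. Compound exposure 5 h, 37 °C. Detection: CCF4, 2.5 h RT, 460/530 nm. Values: AC50 from titration.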

[3] = target: Cytochrome P450 1A2 (Homo sapiens) (UniProt P05177); assay: p450-cyp1a2 (AID 410; calls by dose curve; also: potency is read from the fitted curve at half-maximal effect;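 as to activity change, negative = inhibition: -100% = full effect of reference inhibitor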); conditions: recombinant CYP1A2, luciferin-ME demethylation, luminescence; series mostly up to 11.4 µM
Sequence of Cytochrome P450 1A2 (Homo sapiens) (P05177 whole entry, looked up): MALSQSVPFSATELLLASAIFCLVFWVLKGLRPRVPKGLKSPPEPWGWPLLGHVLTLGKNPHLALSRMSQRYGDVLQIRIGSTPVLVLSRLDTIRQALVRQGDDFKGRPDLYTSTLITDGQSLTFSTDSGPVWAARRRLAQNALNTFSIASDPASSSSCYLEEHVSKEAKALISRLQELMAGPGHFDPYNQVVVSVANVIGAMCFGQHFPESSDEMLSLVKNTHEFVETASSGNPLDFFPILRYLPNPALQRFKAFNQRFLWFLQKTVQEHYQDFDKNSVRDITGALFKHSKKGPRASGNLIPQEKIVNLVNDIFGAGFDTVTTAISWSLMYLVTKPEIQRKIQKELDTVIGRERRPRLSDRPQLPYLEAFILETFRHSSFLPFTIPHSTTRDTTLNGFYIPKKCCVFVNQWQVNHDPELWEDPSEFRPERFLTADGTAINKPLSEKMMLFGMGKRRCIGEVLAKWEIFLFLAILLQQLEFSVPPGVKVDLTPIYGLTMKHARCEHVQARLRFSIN
In short: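 Luminescent demethylation readout: Luciferin-ME (100uM, equal to Km) turned over by 20nM CYP1A2 for 60 min at room temperature after NADPH regeneration addition, following 10 min compound preincubation. Normalization used 57 uM furafylline as full inhibition.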

[4] = NFAT Signaling Pathway (AID 444); conditions: Jurkat NFAT-bla M1, carbachol, beta-lactamase ratio, 5 h; at 7.69 µM (top of the series) unless noted;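 also: carbachol stimulus at about its EC50 of 1 µM final; % is scaled to controls: 0 for no effect and ±100 for the full control effect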
In short: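 Jurkat cells carrying an NFAT-driven β-lactamase reporter and co-transfected muscarinic M1 receptor were treated with compound plus carbachol (1 uM final, an EC50 level) for 5 h at 37 °C. CCF4 loading followed for 1 h at RT; 460/530 nm ratio gave %activity.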

[5] = Stat Signaling Pathway (AID 446); conditions: ME-180 SIE beta-lactamase reporter, IL-6 stimulated, 5 h; at 7.69 µM (top of the series) unless noted;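 also: ME-180 cervical cancer cells given 40 pM IL-6 alongside compound; SIE-controlled beta-lactamase reporter measured as 460/530 nm FRET emission ratio; % is scaled to controls: 0 for no effect and ±100 for the full control effect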
In short: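 Emission at 460 and 530 nm (excitation 405 nm) reports SIE-controlled beta-lactamase in ME-180 cells. Cells received compound with 40 pM IL-6 for 5 hrs at 37 C; data scaled between 300 pM IL-6 and 125 nM JAK-inhibitor controls.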

[6] = target: Glucocorticoid receptor (Homo sapiens) (UniProt P04150); assay: GR-GFP Redistribution (AID 450;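 active = compounds whose dose series gives a full or clear partial fitted curve of increased nuclear translocation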; also: potency is read from the fitted curve at half-maximal effect); conditions: U2OS GR-GFP nuclear translocation, laser cytometry, 2 h
Sequence of Glucocorticoid receptor (Homo sapiens) (P04150 whole entry, looked up, the tested form may be a part): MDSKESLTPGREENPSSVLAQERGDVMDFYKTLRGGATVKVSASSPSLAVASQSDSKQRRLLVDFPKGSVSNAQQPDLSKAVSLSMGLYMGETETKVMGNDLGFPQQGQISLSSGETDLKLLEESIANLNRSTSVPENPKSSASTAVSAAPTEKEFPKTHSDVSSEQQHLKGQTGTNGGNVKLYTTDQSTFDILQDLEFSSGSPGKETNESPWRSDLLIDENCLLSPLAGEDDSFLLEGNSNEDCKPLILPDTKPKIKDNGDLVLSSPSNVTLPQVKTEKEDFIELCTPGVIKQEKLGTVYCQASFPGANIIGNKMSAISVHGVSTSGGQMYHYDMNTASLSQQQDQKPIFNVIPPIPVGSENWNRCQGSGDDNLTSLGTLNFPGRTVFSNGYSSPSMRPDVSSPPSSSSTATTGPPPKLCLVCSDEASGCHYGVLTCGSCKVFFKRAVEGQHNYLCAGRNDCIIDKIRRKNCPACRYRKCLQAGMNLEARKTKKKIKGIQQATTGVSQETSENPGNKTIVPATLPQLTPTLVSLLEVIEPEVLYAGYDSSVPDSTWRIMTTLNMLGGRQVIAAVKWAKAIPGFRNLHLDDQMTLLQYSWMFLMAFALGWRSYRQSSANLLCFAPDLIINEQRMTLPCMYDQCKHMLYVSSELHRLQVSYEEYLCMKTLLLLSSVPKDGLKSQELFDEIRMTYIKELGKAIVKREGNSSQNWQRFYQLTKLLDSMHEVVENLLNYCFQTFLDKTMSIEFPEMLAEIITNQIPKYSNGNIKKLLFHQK

[7] = target: Glucocorticoid receptor (Homo sapiens) (UniProt P04150); assay: GR-EFC Redistribution (AID 451; calls by dose curve; also: potency is read from the fitted curve at half-maximal effect); conditions: CHO-K1 GR-EFC translocation, beta-gal luminescence, 2 h
In short: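 CHO-K1 cells stably expressing nuclear-localized β-gal enzyme acceptor and GR fused C-terminally to the enzyme donor fragment; ligand-driven nuclear translocation restores β-gal by complementation. Compounds titrated up to 46 uM final, 2 h at 37 °C; luminescence read.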

[8] = target: Mitogen-activated protein kinase 10 (Mus musculus) (UniProt Q61831); assay: JNK3 AlphaScreen Assay (AID 530); conditions: JNK3 lysate, c-Jun phosphorylation; series mostly up to 11.4 µM;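 also: kinase came from lysate of stimulated human HepG2 cells; signal reports phosphorylation of biotinylated GST-cJun 1-79 at Ser73 with 10 µM ATP; % is scaled to controls: 0 for no effect and ±100 for the full control effect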
In short: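 Phosphorylation of biotinylated GST-cJun(1-79) at Ser73 is measured by AlphaScreen proximity luminescence. Enzyme is JNK3 in HepG2 lysates activated with interleukin-1beta and tumor necrosis factor alpha; ATP is 10 uM final.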

[9] = target: 3',5'-cyclic-AMP phosphodiesterase 4B (Homo sapiens) (UniProt Q07343); assay: qHTS Assay for Inhibitors of PDE-IV (AID 607; active = well fitted activation curve with a large enough effect in the main read-out, with a control signal flat, not every such curve was filed as active; also: % of control where 0% means no effect); conditions: HEK293 ACTOne CNG channel cells, membrane potential fluorescence; series mostly up to 22.9 µM
Sequence of 3',5'-cyclic-AMP phosphodiesterase 4B (Homo sapiens) (Q07343 whole entry, looked up): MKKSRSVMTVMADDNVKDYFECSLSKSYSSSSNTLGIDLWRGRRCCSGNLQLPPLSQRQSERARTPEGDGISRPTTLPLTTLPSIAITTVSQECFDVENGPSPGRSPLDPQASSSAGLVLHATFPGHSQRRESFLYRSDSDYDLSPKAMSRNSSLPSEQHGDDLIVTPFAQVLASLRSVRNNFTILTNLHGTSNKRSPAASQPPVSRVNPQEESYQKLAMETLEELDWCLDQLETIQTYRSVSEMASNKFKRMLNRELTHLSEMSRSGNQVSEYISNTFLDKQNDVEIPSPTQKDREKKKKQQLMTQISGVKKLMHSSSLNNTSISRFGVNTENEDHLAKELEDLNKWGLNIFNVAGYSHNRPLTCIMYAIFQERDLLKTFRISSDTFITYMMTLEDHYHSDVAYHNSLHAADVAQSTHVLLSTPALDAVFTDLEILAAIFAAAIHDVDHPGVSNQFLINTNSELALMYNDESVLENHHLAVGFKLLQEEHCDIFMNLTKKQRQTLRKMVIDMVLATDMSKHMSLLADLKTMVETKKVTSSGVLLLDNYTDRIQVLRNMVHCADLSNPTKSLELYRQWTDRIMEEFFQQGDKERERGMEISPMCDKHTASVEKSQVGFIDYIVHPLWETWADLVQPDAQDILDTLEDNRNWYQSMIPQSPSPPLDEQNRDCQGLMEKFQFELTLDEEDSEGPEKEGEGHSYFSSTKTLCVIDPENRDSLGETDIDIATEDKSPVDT
In short: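 The readout is membrane depolarisation from a cAMP-sensing CNG channel, detected with a potential dye at ex 535/em 590. Cells were HEK293-derived (endogenous PDE-IV) at 1000 cells/well, titrated up to 22.9 uM final.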

[10] = target: Cytochrome P450 2D6 (Homo sapiens) (UniProt P10635); assay: qHTS Assay for Inhibitors and Substrates of Cytochrome P450 2D6 (AID 891; active = well fitted curve in the direction sought with a large enough effect; an effect the other way counts as inactive or inconclusive; also: nearly all actives have a fitted effect of over 60% in size; also: potency is read from the fitted curve at half-maximal effect); conditions: recombinant CYP2D6, luciferin-ME EGE luminescence; series mostly up to 11.4 µM
Sequence of Cytochrome P450 2D6 (Homo sapiens) (P10635 whole entry, looked up): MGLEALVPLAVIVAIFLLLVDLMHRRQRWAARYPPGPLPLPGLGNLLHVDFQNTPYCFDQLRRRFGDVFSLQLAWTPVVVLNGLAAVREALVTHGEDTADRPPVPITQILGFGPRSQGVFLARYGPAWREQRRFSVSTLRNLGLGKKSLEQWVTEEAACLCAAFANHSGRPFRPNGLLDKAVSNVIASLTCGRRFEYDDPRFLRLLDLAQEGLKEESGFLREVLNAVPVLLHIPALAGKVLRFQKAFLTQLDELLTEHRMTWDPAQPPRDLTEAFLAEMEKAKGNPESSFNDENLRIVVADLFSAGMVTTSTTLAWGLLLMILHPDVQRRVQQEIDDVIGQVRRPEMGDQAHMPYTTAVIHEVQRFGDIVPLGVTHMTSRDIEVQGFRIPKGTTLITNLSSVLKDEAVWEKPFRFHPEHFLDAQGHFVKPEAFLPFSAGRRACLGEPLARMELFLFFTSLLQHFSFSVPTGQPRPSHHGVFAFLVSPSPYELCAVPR
In short: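 Luminescent read-out of luciferin formed by 5 nM human CYP2D6 demethylating 30 uM Luciferin-ME EGE (Km level) over 60 min at room temperature after NADPH regeneration addition. Data normalized to full inhibition by 1.43 uM quinidine.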

[11] = target: Cytochrome P450 3A4 (Homo sapiens) (UniProt P08684); assay: qHTS Assay for Activators of Cytochrome P450 3A4 (AID 885; active = well fitted curve in the direction sought with a large enough effect; an effect the other way counts as inactive or inconclusive; also: nearly all actives have a fitted effect of over 65% in size); conditions: recombinant CYP3A4, Luciferin-PPXE luminescence, 60 min; series mostly up to 11.4 µM
Sequence of Cytochrome P450 3A4 (Homo sapiens) (P08684 whole entry, looked up): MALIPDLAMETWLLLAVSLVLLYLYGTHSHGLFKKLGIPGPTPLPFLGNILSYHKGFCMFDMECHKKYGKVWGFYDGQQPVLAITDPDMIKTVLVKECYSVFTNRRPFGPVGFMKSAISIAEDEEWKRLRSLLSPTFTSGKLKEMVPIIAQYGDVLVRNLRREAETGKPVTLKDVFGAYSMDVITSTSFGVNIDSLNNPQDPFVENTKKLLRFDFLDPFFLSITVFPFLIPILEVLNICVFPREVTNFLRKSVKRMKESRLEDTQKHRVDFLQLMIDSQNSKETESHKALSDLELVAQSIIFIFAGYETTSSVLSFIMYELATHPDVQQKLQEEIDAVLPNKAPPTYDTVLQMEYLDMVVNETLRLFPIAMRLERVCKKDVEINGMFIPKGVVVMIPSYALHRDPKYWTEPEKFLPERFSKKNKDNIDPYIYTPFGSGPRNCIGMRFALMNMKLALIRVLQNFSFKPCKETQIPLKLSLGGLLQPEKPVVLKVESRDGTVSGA
In short: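 Activators are scored by enhanced luminescence from CYP3A4 conversion of luciferin-PPXE (25uM, equal to KM) to luciferin, after 60 min at RT with an NADPH-regenerating system.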

[12] = qHTS Assay for Identification of Small Molecule Agonists for Hypoxia Response Element Signaling Pathway (AID 914; active = well fitted activation curve with a large enough effect in the signal ratio, with a control signal flat, not every such curve was filed as active; the % refers to the signal ratio; also: % of control where 0% means no effect); conditions: ME-180 (cervical carcinoma) HRE-bla reporter, beta-lactamase ratio, CoCl2, 17 h; activation: hits give high values
In short: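 Compounds in a titration series were added to ME-180 reporter cells alongside an EC50 level of CoCl2. After 17 hours, beta-lactamase activity was read as the 460nm/530nm emission ratio of CCF4, giving AC50 values.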

[13] = target: Cytochrome P450 2C19 (Homo sapiens) (UniProt P33261); assay: qHTS Assay for Inhibitors and Substrates of Cytochrome P450 2C19 (AID 899; active = well fitted curve in the direction sought with a large enough effect; an effect the other way counts as inactive or inconclusive; also: potency is read from the fitted curve at half-maximal effect; nearly all actives have a fitted effect of over 60% in size); conditions: recombinant CYP2C19, luciferin-H EGE luminescence; series mostly up to 11.4 µM
Sequence of Cytochrome P450 2C19 (Homo sapiens) (P33261 whole entry, looked up): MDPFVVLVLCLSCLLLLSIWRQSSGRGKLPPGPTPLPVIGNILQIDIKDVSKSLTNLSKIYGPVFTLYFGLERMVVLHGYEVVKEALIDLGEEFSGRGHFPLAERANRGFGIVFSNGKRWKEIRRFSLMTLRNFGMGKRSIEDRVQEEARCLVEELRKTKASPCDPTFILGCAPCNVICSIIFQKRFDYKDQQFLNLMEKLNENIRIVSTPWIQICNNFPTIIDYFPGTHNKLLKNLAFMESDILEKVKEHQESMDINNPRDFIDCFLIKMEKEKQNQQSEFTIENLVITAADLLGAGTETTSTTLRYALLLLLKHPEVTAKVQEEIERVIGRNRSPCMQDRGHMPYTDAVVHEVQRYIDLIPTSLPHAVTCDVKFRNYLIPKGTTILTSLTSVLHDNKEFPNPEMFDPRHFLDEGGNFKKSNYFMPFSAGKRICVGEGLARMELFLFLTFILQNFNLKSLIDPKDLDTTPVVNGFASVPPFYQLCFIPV
In short: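 NADPH-dependent conversion of Luciferin-H EGE (10uM, at KM) by 5nM enzyme in 50mM KPO4, 60 min at 37C following 10 min compound preincubation. Stopped with luciferin detection buffer; luminescence read after 20 min.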

O=C(O)c1cc2ccccc2c(S(=O)(=O)O)c1O
inactive: Potency [1] > 11.4 µM | activity change, negative = inhibition [2] 2.94% | Potency [3] | activity change, negative = inhibition [4] 7.56% | activity, negative = inhibition [5] 3.56% | Potency [6] > 46 µM | Potency [7] > 9.22 µM | Potency [8] | Potency [9] | Potency [10]

O=C(O)CCC(=O)c1ccc2ccc3cccc4ccc1c2c34
active: Potency [3] 1.26 µM
inactive: Potency [1] > 11.4 µM | activity change, negative = inhibition [2] 5.4% | activity change, negative = inhibition [4] 19.9% | activity, negative = inhibition [5] -5.24% | Potency [6] > 46 µM | Potency [7] > 9.22 µM | Potency [8] | Potency [9] | Potency [10]

COCCn1c(=O)c(-c2cc(F)cc(F)c2)nc2cnc(Oc3ccccc3)nc21
inactive: Potency [1] > 11.4 µM | activity change, negative = inhibition [2] 0.911% | activity change, negative = inhibition [4] -3.81% | activity, negative = inhibition [5] 0.0611% | Potency [6] > 9.22 µM | Potency [7] > 46 µM | Potency [8] | Potency [9] | Potency [11] | activation [12] 20.9%
active: Potency [3] 5.01 µM

NCCCc1c(-c2ccccc2)nc(N)[nH]c1=O
inactive: Potency [1] > 11.4 µM | activity change, negative = inhibition [2] 0.759% | Potency [3] | activity change, negative = inhibition [4] 4.17% | activity, negative = inhibition [5] 9.18% | Potency [6] > 46 µM | Potency [7] > 9.22 µM | Potency [8] | Potency [9] | Potency [10]

C[C@]12CC[C@H]3c4ccc(O)cc4CC[C@@H]3[C@H]1C/C(=N/O)[C@H]2O
inactive: Potency [1] > 11.4 µM | activity change, negative = inhibition [2] -6.54% | Potency [3] | activity change, negative = inhibition [4] 3.7% | activity, negative = inhibition [5] 1.89% | Potency [6] > 46 µM | Potency [7] > 9.22 µM | Potency [8] | Potency [9] | Potency [10]

CCCn1cnc2c(SCc3ccc(Cl)cc3)nc(N)nc21
inactive: Potency [1] > 11.4 µM | activity change, negative = inhibition [2] -19.8% | activity change, negative = inhibition [4] -4.9% | activity, negative = inhibition [5] -5.52% | Potency [6] > 46 µM | Potency [7] > 9.22 µM | Potency [8] | Potency [9] | Potency [11]
active: Potency [3] 1.26 µM | Potency [13] 0.501 µM

Oc1ccc2ccccc2c1CN(Cc1c(O)ccc2ccccc12)C1CCCCC1
active: Potency [3] 0.631 µM | Potency [10] 0.631 µM
inactive: Potency [1] > 11.4 µM | activity change, negative = inhibition [2] 3.63% | activity change, negative = inhibition [4] -9.52% | activity, negative = inhibition [5] -14.2% | Potency [6] > 46 µM | Potency [7] > 9.22 µM | Potency [8] | Potency [9]
